Screening results as filed in PubChem.
Most compounds without a hit are left out; they make up all but 1.5% or so of the library.
Caspase-7 inhib: caspase-7 (human) inhibition, allosteric or competitive. P55210. recombinant caspase-7, Ac-DEVD-AFC fluorescence rate. 75,000 compounds, 0.02% hits. Potency, µM (top dose mostly 57.5 µM), for inactives: at the highest dose activity change, negative = inhibition, hits mostly inhibitors; active means well fitted inhibition curve with a large enough effect in the main read-out, with a control signal flat, not every such curve was filed as active; inconclusive means small, poorly fitted or top-dose-only effect, or a change in a side signal; further: potency means the concentration at half of the fitted maximal effect; % of control where 0% means no effect
BRCT inh red: disrupts BRCA1 BRCT binding to phosphoprotein, red fluorophore readout | BRCT-phosphopeptide binding, red fluorescence polarization | Potency, µM (titrated, usually from 76.9 µM), for the others: top-dose activity change, negative = inhibition, actives largely listed as inhibitors | 75,000 compounds, 0.03% hits; further: on the % scale 0 is the no-effect control and ±100 the full control effect
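Fluorescence polarization: 100 nM His-tagged BRCA1 BRCT with 100 nM TAMRA-labelled phospho-BACH1 decapeptide, phosphate buffer pH 7.3 with 150 mM NaCl, DTT, 0.01% Tween 20; 12 min RT. Binding inhibition seen as FP decrease.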
USP2a inh: USP2a (human) protease inhibition; 60,000 compounds, 0.1% hits; Potency, µM (top dose mostly 38.3 µM), without a hit: top-dose activity change, negative = inhibition, hits mostly inhibitors; USP2a enzymatic assay, qHTS inhibition; O75604; further: potency means the concentration at half of the fitted maximal effect; nearly all actives have a fitted effect of over 60% in size
Target sequence (O75604 whole entry, looked up): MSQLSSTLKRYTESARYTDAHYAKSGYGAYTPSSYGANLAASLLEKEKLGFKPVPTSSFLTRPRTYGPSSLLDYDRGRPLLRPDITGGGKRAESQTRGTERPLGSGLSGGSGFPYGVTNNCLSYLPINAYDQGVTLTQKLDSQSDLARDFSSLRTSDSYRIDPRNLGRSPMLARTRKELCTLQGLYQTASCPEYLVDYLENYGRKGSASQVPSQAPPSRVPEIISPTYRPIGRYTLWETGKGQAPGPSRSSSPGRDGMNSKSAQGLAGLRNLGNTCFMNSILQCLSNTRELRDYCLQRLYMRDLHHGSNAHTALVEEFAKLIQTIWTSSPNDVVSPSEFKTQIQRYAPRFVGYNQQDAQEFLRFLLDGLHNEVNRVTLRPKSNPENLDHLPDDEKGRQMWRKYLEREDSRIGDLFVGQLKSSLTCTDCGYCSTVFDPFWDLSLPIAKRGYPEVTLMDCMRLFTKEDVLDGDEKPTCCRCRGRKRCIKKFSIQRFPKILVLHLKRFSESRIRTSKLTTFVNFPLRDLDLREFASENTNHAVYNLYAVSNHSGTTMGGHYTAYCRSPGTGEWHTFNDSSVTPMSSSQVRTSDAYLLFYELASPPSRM
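USP2 core (20nM final) preincubated 30 min RT with compound, then Ub-PLA2 20nM and NBD C6-HPC 20uM final added; buffer 20mM Tris-HCl pH 8.0, 2mM CaCl2. Fluorescence Ex 460/Em 535 read at 0 and 2.5 h; normalized to NEM.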
BRCT inh green: blocks human BRCA1 BRCT binding to phosphopeptide, green readout; Potency, µM (top dose mostly 76.9 µM), for inactives: at the highest dose activity change, negative = inhibition, most hits filed as inhibitors; AID 875; BRCA1 BRCT-phosphopeptide binding, green fluorescence polarization; 75,000 compounds, 0.05% hits; P38398;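 further: potency means the concentration at half of the fitted maximal effect; plate controls were peptide without protein for full effect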
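Fluorescence polarization: His-tagged BRCT (~35 kDa BRCA1 C-terminus, 250 nM) bound to 100 nM fluorescein-labeled phosphorylated 10-aa BACH1 peptide, pH 7.3 phosphate buffer with DTT and Tween 20. Compounds incubated 12 min at room temperature; inhibition read as lowered polarization.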
Caspase-1 inhib: allosteric or competitive inhibitors of human caspase-1; P29466; Caspase-1 enzyme, Ac-WEHD-AFC fluorogenic rate; Potency, µM (doses to about 57.5 µM), inactives show at the top dose activity change, negative = inhibition, usual class: inhibitors; 75,000 compounds, 0.03% hits; AID 900;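 further: potency means the concentration at half of the fitted maximal effect; plate controls were vehicle for no effect and no substrate for full effect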
15-hLO inh: 15-hLO (ALOX15) enzyme inhibition. P16050. 74,000 compounds, 1.4% hits. purified 15hLO-1, xylenol orange hydroperoxide absorbance. Potency, µM (highest dose often 57.1 µM), without a hit: top-dose activity change, negative = inhibition, hits mostly inhibitors; further: potency means the concentration at half of the fitted maximal effect; on the % scale 0 is the no-effect control and ±100 the full control effect; nearly all actives have a fitted effect of over 55% in size
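40 nM 15hLO-1 + cpd, 15 min RT; start w/ 50 uM AA (final), 6 min RT; stop/detect w/ 200 uM XO + 300 uM Fe(II) in 50 mM H2SO4, 30 min; A573/A405. Buffer 25 mM Hepes pH 7.5, 0.01% Triton X-100. No-enzyme wells as negative control.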
* marks the source's active call; other numbers are inactive results; ! = not confirmed by another sample; [ ] = remark or other dose. Unless noted, the call rests on the fitted dose curve; in most records, active means well fitted curve in the direction sought with a large enough effect; inconclusive means small, poorly fitted or top-dose-only effect, or another doubt; inactive means no such curve, though single readings can be large; an effect the other way counts as inactive or inconclusive.

Screening C=CC(C1=CC(=O)C(OC)=CC1=O)c1ccc(O)cc1 (configuration not stated) returned Caspase-7 inhib -1%, BRCT inh red 0%, USP2a inh -26%, BRCT inh green 0%[3.08 µM], Caspase-1 inhib 2% and 15-hLO inh 25µM*.
For CCCC(=O)c1cc(O)c(O)cc1O the results were Caspase-7 inhib -6%, BRCT inh red 0%, BRCT inh green -1%, Caspase-1 inhib -1% and 15-hLO inh 4µM*.
Screening Nc1ccc(-c2nc3ccc(-c4nc5ccc(N)cc5[nH]4)cc3[nH]2)cc1 returned Caspase-7 inhib -7%, BRCT inh red -4%, USP2a inh 25µM*, BRCT inh green -5%, Caspase-1 inhib 3% and 15-hLO inh -12%.
Screening O=c1cc(-c2ccccc2)oc2cc(O)c(O)cc12 returned Caspase-7 inhib inconclusive, BRCT inh red 1%, USP2a inh -22%, BRCT inh green 0%[3.08 µM] and 15-hLO inh 16µM*.
Cc1cc2c(c(=O)o1)[C@@H](O)[C@H]1O[C@@H]1C2=O was read as Caspase-7 inhib 0%[11.5 µM], BRCT inh red 2%[15.4 µM], BRCT inh green -1%[15.4 µM], Caspase-1 inhib -1%[11.5 µM] and 15-hLO inh -7%[11.4 µM].
COC(=O)C1C(=O)C2=C(CC1C)NC(C)=C(C(=O)OCCOc1ccccc1)C2c1ccc(C)o1 (configuration not stated) was read as Caspase-7 inhib -12%, BRCT inh red -2%, USP2a inh 40%, BRCT inh green 1%, Caspase-1 inhib inconclusive and 15-hLO inh -27%.
Screening CCN(CC)COC(=S)S returned Caspase-7 inhib 0%[11.5 µM], BRCT inh red 1%[15.4 µM], BRCT inh green 1%[15.4 µM], Caspase-1 inhib -2%[11.5 µM] and 15-hLO inh -11%[11.4 µM].
Screening O=C(O)c1cc(O)c2c(c1)C(=O)c1cccc(O)c1C2=O returned Caspase-7 inhib inconclusive, BRCT inh red -5%, BRCT inh green -1%, Caspase-1 inhib inconclusive and 15-hLO inh 13µM*!.
Screening Cc1[nH]n(-c2ccccc2)c(=O)c1-c1ccccc1 returned Caspase-7 inhib -2%, BRCT inh red 0%, USP2a inh 3%, BRCT inh green -1%, Caspase-1 inhib -2% and 15-hLO inh 4µM*.
For COc1ccc(CNc2ccnc(-c3ccoc3)n2)c(OC)c1 the results were Caspase-7 inhib -9%, BRCT inh red 0%, USP2a inh 162%, BRCT inh green 1%, Caspase-1 inhib -8% and 15-hLO inh -23%.
Screening O=C(Cc1coc2cc3c(cc12)CCC3)OCc1cc(=O)n2c(n1)sc1ccccc12 returned Caspase-7 inhib 4%, BRCT inh red -4%, USP2a inh 25%, BRCT inh green 0%, Caspase-1 inhib 1% and 15-hLO inh 20µM*.
`COc1ccc(Cn2c(C)nc3c(c2=O)c2nc4ccccc4nc2n3Cc2ccco2)cc1` gave Caspase-7 inhib inconclusive, BRCT inh red 1%, USP2a inh 40%, BRCT inh green 3%, Caspase-1 inhib inconclusive and 15-hLO inh -23%.
Screening CCC(=O)[C@]12O[C@@]3(C4C(=O)OCCC41)N(Cc1ccccc1)C(C)=C(C(=O)OC)C(c1ccccc1)N3C2=O (some centres not stated) returned Caspase-7 inhib 2%[11.5 µM], BRCT inh red 0%[15.4 µM], BRCT inh green 2%[15.4 µM], Caspase-1 inhib -2%[11.5 µM] and 15-hLO inh -5%[11.4 µM].
Screening Cc1onc(-c2ccccc2)c1C(=O)Nc1nnc(COc2ccc(Cl)cc2)s1 returned Caspase-7 inhib -12%, BRCT inh red 1%, USP2a inh 49%, BRCT inh green 0%, Caspase-1 inhib -4% and 15-hLO inh 7.9µM*.
`C=CC(C1=CC(=O)C=CC1=O)c1ccccc1` (configuration not stated) gave Caspase-7 inhib -2%, BRCT inh red -1%, USP2a inh -12%, BRCT inh green -1%[3.08 µM], Caspase-1 inhib 1% and 15-hLO inh inconclusive.
CC(C)=CCC/C(C)=C/C=C/C1=CC2(C)CC1(C)C(/C=C(\C)CCC=C(C)C)CC2=O (configuration not stated) was read as Caspase-7 inhib -1%[11.5 µM], BRCT inh red 2%[15.4 µM], BRCT inh green -2%[15.4 µM], Caspase-1 inhib 0%[11.5 µM] and 15-hLO inh -6%[11.4 µM].
Screening Cn1c(O)c(N=N/C(=N/c2ccccn2)c2ccccn2)c2cc(Br)ccc21 returned Caspase-7 inhib -4%, BRCT inh red -1%, BRCT inh green -5%, Caspase-1 inhib -3% and 15-hLO inh inconclusive.
`COc1nc(Cl)nc(Cl)c1Cl` (tested in a mixture with another compound) gave Caspase-7 inhib -2%[11.5 µM], BRCT inh red 0%[15.4 µM], BRCT inh green 0%[15.4 µM], Caspase-1 inhib 1%[11.5 µM] and 15-hLO inh -3%[11.4 µM].
`N/N=C1/CC(=O)NC(=O)N1` gave Caspase-7 inhib -21%[11.5 µM], BRCT inh red -1%[15.4 µM], BRCT inh green 2%[15.4 µM], Caspase-1 inhib inconclusive and 15-hLO inh 5%[11.4 µM].
For Cc1ccc(C)c([C@@H]2NC(=O)c3ccccc3N2)c1 the results were Caspase-7 inhib -3%[11.5 µM], BRCT inh red -3%[15.4 µM], BRCT inh green 0%[15.4 µM], Caspase-1 inhib -1%[11.5 µM] and 15-hLO inh 1%[11.4 µM].
Screening CC[C@@H](c1ccccc1)n1c(=O)n2n(c1=O)[C@H]1[C@H](O)[C@H]3O[C@@H]3/C(=N/OC/C=C(\C)CCC=C(C)C)[C@@H]1CC2 returned Caspase-7 inhib 0%[11.5 µM], BRCT inh red 1%[15.4 µM], BRCT inh green 0%[15.4 µM], Caspase-1 inhib -1%[11.5 µM] and 15-hLO inh -2%[11.4 µM].
`CCNc1ncc2nc(CCc3ccccc3)c(=O)n(C)c2n1` gave Caspase-7 inhib inconclusive, BRCT inh red -1%, USP2a inh 74%, BRCT inh green 0% and 15-hLO inh 25µM*.
For C[C@@]12C(=O)OC(=O)[C@@]1(C)[C@H]1CC[C@@H]2O1 the results were Caspase-7 inhib 1%, BRCT inh red -1%, USP2a inh -4%, BRCT inh green -2%, Caspase-1 inhib 4% and 15-hLO inh 11%.
CCN1CCN(Cc2ccc(NC(=O)Nc3ccccc3OC)cc2)CC1 was read as Caspase-7 inhib 2%, BRCT inh red -2%, BRCT inh green 0%, Caspase-1 inhib -2% and 15-hLO inh 3.2µM*.
For O=C1CC(Nc2ccc(N3CCOCC3)cc2)C(=O)N1c1ccccc1F (configuration not stated) the results were Caspase-7 inhib 0%, BRCT inh red -1%, BRCT inh green -1%, Caspase-1 inhib -18% and 15-hLO inh 20µM*.
`O=C(c1ccc(Cc2nc3ccccc3[nH]2)cc1)N1CCCCC1` gave Caspase-7 inhib -3%, BRCT inh red -3%, BRCT inh green 1%, Caspase-1 inhib -3% and 15-hLO inh -9%.
`CCOC(=O)C1CCCN(Cc2cc(OC)c(O)c(OC)c2)C1` (configuration not stated) gave Caspase-7 inhib -2%, BRCT inh red -1%, BRCT inh green 0%, Caspase-1 inhib -1% and 15-hLO inh 1%.
